Assay [1] is described as follows: qHTS for Activators of Parkin Expression: LOPAC Validation Assay (FLuc Reporter) (AID 720573;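 note: 0% = DMSO and 100% = positive control compounds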). The note with it: Cell line, PRKN promoter firefly luciferase reporter, vehicle wells = 0, positive control = 100%; series mostly up to 46.1 µM. The gist of the method:
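Neuronal cell line stably expressing FLuc/NLuc coincidence reporter under the Parkin promoter, 1,500 cells/well, dosed 24 h after seeding in 7-point series for 24 h at 37 C. FLuc luminescence read; normalized to DMSO and positive control (100%).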

In assay [2] the target is T1, Hexokinase-4 (Homo sapiens) + Glucokinase regulatory protein (Homo sapiens) (UniProt P35557+Q14397). Kind of assay: qHTS assay for inhibitors of recombinant human GCK-GKRP interaction: Diaphorase-coupled assay (AID 743205). Note: potency is the fitted concentration of half-maximal effect. The note with it: G6PDH/diaphorase resorufin fluorescence; series mostly up to 57.5 µM. The gist of the method: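 Compounds pre-incubated 20 min with substrate, then 10 nM GST-GCK with 10 nM FLAG-GKRP added. GCK activity coupled via G6PDH and diaphorase to resorufin (5 mM glucose, 0.4 mM ATP, 0.15 mM NADP+, pH 7.6), read kinetically over 30 minutes at Ex 525/Em 590 nm.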
T1 sequence (P35557 whole entry, looked up): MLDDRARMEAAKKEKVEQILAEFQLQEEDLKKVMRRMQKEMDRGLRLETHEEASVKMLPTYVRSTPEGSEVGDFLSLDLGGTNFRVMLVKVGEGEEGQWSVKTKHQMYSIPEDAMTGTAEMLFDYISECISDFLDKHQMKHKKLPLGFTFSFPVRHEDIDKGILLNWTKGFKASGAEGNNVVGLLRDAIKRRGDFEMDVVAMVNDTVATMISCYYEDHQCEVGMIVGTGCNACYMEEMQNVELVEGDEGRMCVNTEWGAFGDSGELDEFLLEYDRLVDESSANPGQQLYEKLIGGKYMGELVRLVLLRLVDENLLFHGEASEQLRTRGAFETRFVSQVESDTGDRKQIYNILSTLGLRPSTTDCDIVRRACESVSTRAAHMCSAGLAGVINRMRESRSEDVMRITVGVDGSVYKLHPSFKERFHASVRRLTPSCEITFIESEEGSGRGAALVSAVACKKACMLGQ
T1 sequence (Q14397 whole entry, looked up): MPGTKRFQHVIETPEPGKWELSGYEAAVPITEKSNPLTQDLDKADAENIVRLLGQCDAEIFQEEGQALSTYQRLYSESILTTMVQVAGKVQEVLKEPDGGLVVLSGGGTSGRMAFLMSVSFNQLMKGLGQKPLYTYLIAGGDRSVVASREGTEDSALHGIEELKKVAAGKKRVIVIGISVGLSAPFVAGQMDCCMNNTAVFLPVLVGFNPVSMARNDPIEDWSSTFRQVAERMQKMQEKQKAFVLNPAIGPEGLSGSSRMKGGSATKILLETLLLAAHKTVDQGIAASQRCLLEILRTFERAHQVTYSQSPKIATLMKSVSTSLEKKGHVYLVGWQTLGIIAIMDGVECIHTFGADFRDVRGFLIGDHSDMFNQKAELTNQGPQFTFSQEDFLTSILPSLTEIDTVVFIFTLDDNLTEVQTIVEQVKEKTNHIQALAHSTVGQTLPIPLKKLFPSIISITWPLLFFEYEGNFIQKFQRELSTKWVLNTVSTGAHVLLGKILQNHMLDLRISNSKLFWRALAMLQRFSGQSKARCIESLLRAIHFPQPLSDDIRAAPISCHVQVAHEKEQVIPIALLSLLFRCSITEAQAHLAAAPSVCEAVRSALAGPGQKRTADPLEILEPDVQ

The target of assay [3] is T1, Hexokinase-4 (Homo sapiens) + Glucokinase regulatory protein (Homo sapiens). Kind of assay: qHTS assay for inhibitors of recombinant human GCK-GKRP interaction: ADP-Glo assay (AID 743206).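 Note: plate controls were DMSO plus enzyme for no effect and no enzyme for full effect.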 Conditions: ADP-Glo luminescence, 60 min, 0% = vehicle-only wells with enzyme present; series mostly up to 76.9 µM. An outline of the steps: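 GST-GCK and FLAG-GKRP (15 nM each in the dispensed mix, with 2 uM S6P) react with 0.4 mM ATP and 5 mM glucose (final) in Hepes pH 7.6 for 60 min at room temperature. ADP is measured by ADP-Glo luminescence.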
In general terms: qHTS replaces the single test concentration by a dilution series.

For assay [4] the target is unchanged. Kind of assay: qHTS assay for inhibitors of recombinant human GCK-GKRP interaction: HTRF assay (AID 743207).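 Note: 0% = DMSO with GCK present and -100% = DMSO wells lacking GCK.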 Conditions: recombinant GCK-GKRP HTRF binding, 60 min; series mostly up to 57.5 µM. An outline of the steps: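 HTRF binding of 5 nM GST-GCK and 5 nM FLAG-GKRP with 2 uM S6P in pH 7.1 Hepes buffer (MgCl2, KCl, DTT, Tween 20, BSA). Anti-FLAG XL665 and anti-GST donor added, 60 min at room temperature; 665/615 nm read, normalized to with- and without-GCK controls.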

A short description of assay [5]: qHTS Assay for Identifying Gametocytocidal Compounds (AID 743244).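 For max response: % is set by controls: 0 for no effect and ±100 for the full control effect; actives lower the fluorescent signal which means gametocytes are killed.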 Note: potency is the fitted concentration of half-maximal effect. The note with it: P. falciparum 3D7 stage III-V gametocytes, alamarBlue, 72 h; max response: active compounds read low. An outline of the steps:
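Using 20,000 stage III–V 3D7 gametocytes per well, compounds were incubated 72 h under 37 °C/5% CO2. Viability was then assessed by 24 h alamarBlue reduction, measured fluorometrically at 525/598 nm.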

Assay [6] in a line: qHTS assay for measurement of the activity of small molecule inhibitors on Zika virus induced Caspase-3 activity in human astrocytoma cells (AID 1224859).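 Note: plate controls were ZIKV-infected untreated cells for no effect and uninfected cells for full effect.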 The note with it: SNB-19 ZIKV-induced caspase-3/7, luminescence, 6 h; series mostly up to 45.7 µM. An outline of the steps:
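Inhibition of Zika-induced caspase-3/7 activity: SNB-19 cells, 1 h compound pretreatment, ZIKV 2 FFU/cell for 6 h at 37 C, Caspase-Glo luminescence read-out.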

The nature of assay [7]: qHTS assay for small molecule agonists of the antioxidant response element (ARE) signaling pathway measured by Nrf2-dependant transcriptional activity (AID 720636; active = well fitted curve in the direction sought with a large enough effect in the repeat runs; an effect the other way counts as inactive or inconclusive;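 note: HepG2 cells with an ARE-driven luciferase reporter; % of control where 0% means no effect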). The note with it: ARE-luc HepG2, Nrf2 luciferase reporter, 16 h; series mostly up to 92.4 µM. An outline of the steps: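 HepG2 ARE-luc reporter line, 1% dialyzed FBS; 6 hr attachment at 37 C, compound pinned in, 16 hr at 37 C/5% CO2; ONE-Glo, 30 min RT, luminescence read.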

The nature of assay [8]: qHTS assay for small molecule antagonists of the retinoid-related orphan receptor gamma (ROR-gamma) signaling pathway - cell viability counter screen (AID 720652; active = well fitted curve in the direction sought with a large enough effect in the repeat runs; an effect the other way counts as inactive or inconclusive;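 note: compound exposure lasted 16 hr before ATP read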; note: potency is the fitted concentration of half-maximal effect). Conditions: RORgamma reporter cell line viability counter screen; series mostly up to 92.2 µM. An outline of the steps: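 Cytotoxicity is quantified via intracellular ATP (CellTiter-Glo luminescence) in doxycycline-induced CHO ROR response element-luciferase reporter cells treated with compound for 16 hr at 37 C, 5% CO2.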

Assay [9] can be described thus: qHTS assay for small molecule agonists of the antioxidant response element (ARE) signaling pathway measured by Nrf2-dependant transcriptional activity - cell viability counter screen (AID 720653; active = well fitted curve in the direction sought with a large enough effect in the repeat runs; an effect the other way counts as inactive or inconclusive; note: potency is the fitted concentration of half-maximal effect; for max response: % is set by controls: 0 for no effect and ±100 for the full control effect). Conditions: ARE-bla HepG2 viability, CellTiter-Glo ATP luminescence, 16 h; max response: active compounds read low. An outline of the steps:
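ARE-bla HepG2 cells treated with compounds for 16 h at 37C; this counter screen measures viability as intracellular ATP by CellTiter-Glo luminescence after 30 min at room temperature.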

Assay [10] is described as follows: qHTS assay for cell viability of HEK293 cells (AID 743288). For max response: % is set by controls: 0 for no effect and ±100 for the full control effect. Note: nearly all actives have a fitted effect of over 50% in size. Note: potency is the fitted concentration of half-maximal effect. Conditions: ATP luminescence (CellTiter-Glo), 18 h; max response: active compounds read low. The gist of the method:
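Parental HEK293 cells, 2,000 per well, preincubated at least 5 h at 37 C, then exposed to compounds in DMSO for 18 h at 37 C. Viability by CellTiter-Glo ATP luminescence after 30 min at room temperature.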

The nature of assay [11]: qHTS assay for cell viability of the p53RE-bla HCT-116 cell line (AID 743292). Note: % is set by controls: 0 for no effect and ±100 for the full control effect; nearly all actives have a fitted effect of over 55% in size. The note with it: p53RE-bla HCT-116 viability, ATP luminescence, 16 h; series mostly up to 95 µM. An outline of the steps: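 Luminescent ATP quantitation (CellTiter-Glo) served as the viability read-out; reagent was added after 16 h compound exposure at 37 C and read after 30 min at room temperature. Cells: p53RE-bla HCT-116, 4,000 per well.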

The nature of assay [12]: qHTS assay to identify small molecule inhibitors of chordoma cells - UCH-1 (AID 1259355). Note: % is set by controls: 0 for no effect and ±100 for the full control effect; nearly all actives have a fitted effect of over 55% in size. The note with it: UCH-1 chordoma viability, CellTiter-Glo, 48 h, combination; series mostly up to 46.1 µM. The gist of the method: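 Cells (800/well) were seeded and left overnight at 37 C, 5% CO2, then treated with drugs at 15 concentrations plus a combination mix of auranofin, camptothecin, doxorubicin, rubitecan and topotecan. Viability after 48hr was read by CellTiter-Glo luminescence.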

Values joined by “and” are separate entries in the source; they are usually repeats but may differ in a detail not shown here. Identical values can stand only once. Values without a mark were called inactive. Records with an inconclusive call do not appear. Where a structure was tested more than once in an assay, its records may differ in their call. Active and inactive are the calls of the source. Unless noted, calls come from the whole dose curve; as a rule, active = well fitted curve in the direction sought with a large enough effect; inconclusive = small, poorly fitted or top-dose-only effect, or another doubt; inactive = no such curve, though single readings can be large; an effect the other way counts as inactive or inconclusive.

Turning to `C[N+]1(C)CCOC(O)(c2ccc(-c3ccc(C4(O)C[N+](C)(C)CCO4)cc3)cc2)C1` (stereo not drawn), the outcome in [1], in assay [3], in [4] and in assay [6] was inactive. For the same compound, the Potency result in assay [2] is “inactive”. The max response in assay [5] is 5.92%.

`C[N+]1(C)CCN(c2ccccc2)CC1`: the compound was called inactive in assay [1], in [3], in [4] and in assay [6]. In addition, the Potency result in [2] is “inactive”. The max response in [5] was -6.92%.

In the case of `NC(N)=NOCC[C@H](N)C(=O)O`, the result in [1], in [3], in [4] and in assay [6] was inactive. For the same compound, in assay [2], the Potency entry is “inactive”. Further, in assay [5], the max response is -9%.

Take `NCC(O)c1cc(O)c(O)cc1F` (stereo not drawn): the compound was classed as inactive in assay [1], in assay [3], in assay [4] and in [6]. In addition, in [2], the Potency result is “inactive”. Also, in assay [5], the max response was 20.1%.

Consider `CN1CC[C@@]2(C)c3cc(O)ccc3N(C)C12` (stereo partly drawn), for which the outcome in assay [1], in assay [3], in [4] and in assay [6] was inactive. In addition, in [2], the Potency result was “inactive”. For the same compound, the Potency in assay [5] was 3.16 µM (active).

In the case of `CC1(C(=O)O)C2CCC(O2)C1(C)C(=O)O` (stereo not drawn), the call in assay [1], in assay [3], in assay [4] and in assay [6] was inactive. Besides, the Potency entry in assay [2] was “inactive”. The max response in assay [5] was -9.57%.

Regarding `Nc1ccc(CCN2CCN(c3cccc(C(F)(F)F)c3)CC2)cc1`, the compound was called inactive in assay [1], in assay [3], in assay [4] and in assay [6]. In addition, the Potency entry in assay [2] is “inactive”. The max response in assay [5] is 14.5%.

As to `COc1ccc(CNC(=O)/C=C/c2ccc3[nH]cc(CCN(C)C)c3c2)cc1`, the call in [1], in [3], in assay [4] and in assay [6] was inactive. In addition, the Potency entry in assay [2] was “inactive”. Besides, the max response in assay [5] was -2.88%.

With `NNC(=O)c1ccc(O)cc1`, the compound was called inactive in assay [1], in assay [3], in assay [4] and in assay [6]. The Potency entry in assay [2] was “inactive”. Also, in assay [5], the max response was 7.91%.

Consider `Clc1ccc(N2CC3CCC(C2)N3)nn1`, for which the compound was classed as inactive in assay [1], in [3], in assay [4] and in [6]. Besides, the Potency entry in assay [2] is “inactive”. For the same compound, the max response in assay [5] was 23.5%.

With `O=c1c2ccccc2[se]n1-c1ccccc1`, the call in [1], in [3] and in assay [4] was inactive. The Potency in [2] is 14.1 µM (active).

Consider `O=C1C2CC=CCC2C(=O)N1SC(Cl)(Cl)Cl` (stereo not drawn), for which the Potency entry in assay [7] and in assay [11] was “inactive” each time. In addition, the Potency in assay [8] is 29.8 µM (active); in assay [9] it was 28.2 µM (active); in assay [10] it was 10 µM (active). For the same compound, the max response in [9] is -23.3%; in [5] it was -3.19%.

`CCCCCl`: the Potency result in assay [7], in [8] and in [11] was “inactive” each time. The max response in [9] is -3.38%; in [5] it was 3.57%; in assay [10], -0.598%.

Consider `CC(C)(C)c1cc(O)ccc1O`, for which the Potency entry in assay [8], in assay [11] and in assay [12] was “inactive” each time. The max response in [9] is 21.5% and -0.658% and -3.53%; in [10], -11% and 8.59% and 5.79%. For the same compound, the Potency in [5] was 31.6 µM (active) and 3.55 µM (active).

For the origin of these results see PubChem BioAssay (NCATS).
